# Experimental data published in ChEMBL document CHEMBL1961873, “Compounds: GSK PKIS; Assays: Nanosyn kinase panel” (2012).
# Assays:
# [1] = target: T1, Inhibitor of nuclear factor kappa-B kinase subunit epsilon (Homo sapiens) (UniProt Q14164); settings: at 1 µM;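 also: reported values are averaged percent inhibition figures against human IKKε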
# T1 sequence (whole entry): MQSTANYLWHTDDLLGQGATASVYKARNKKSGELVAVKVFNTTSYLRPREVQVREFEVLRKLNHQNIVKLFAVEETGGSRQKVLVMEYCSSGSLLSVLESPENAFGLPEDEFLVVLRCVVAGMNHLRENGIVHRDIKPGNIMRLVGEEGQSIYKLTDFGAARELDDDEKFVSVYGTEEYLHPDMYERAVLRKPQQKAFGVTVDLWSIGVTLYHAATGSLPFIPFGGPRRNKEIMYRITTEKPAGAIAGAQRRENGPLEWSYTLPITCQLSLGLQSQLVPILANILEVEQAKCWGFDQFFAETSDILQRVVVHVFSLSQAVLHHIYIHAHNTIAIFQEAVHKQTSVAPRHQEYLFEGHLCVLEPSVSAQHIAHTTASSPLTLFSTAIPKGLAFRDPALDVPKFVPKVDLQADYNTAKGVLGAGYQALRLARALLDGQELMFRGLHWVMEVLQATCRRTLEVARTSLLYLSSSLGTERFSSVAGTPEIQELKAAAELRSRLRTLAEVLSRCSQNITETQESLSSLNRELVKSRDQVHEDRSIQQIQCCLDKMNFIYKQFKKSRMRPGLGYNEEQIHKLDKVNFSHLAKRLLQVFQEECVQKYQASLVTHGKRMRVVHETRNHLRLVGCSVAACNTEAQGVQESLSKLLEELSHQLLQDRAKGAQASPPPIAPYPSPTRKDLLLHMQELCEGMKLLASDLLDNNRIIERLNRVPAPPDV
# [2] = target: T2, Serine/threonine-protein kinase Nek1 (Homo sapiens) (UniProt Q96PY6); settings: at 0.1 µM
# T2 sequence (whole entry): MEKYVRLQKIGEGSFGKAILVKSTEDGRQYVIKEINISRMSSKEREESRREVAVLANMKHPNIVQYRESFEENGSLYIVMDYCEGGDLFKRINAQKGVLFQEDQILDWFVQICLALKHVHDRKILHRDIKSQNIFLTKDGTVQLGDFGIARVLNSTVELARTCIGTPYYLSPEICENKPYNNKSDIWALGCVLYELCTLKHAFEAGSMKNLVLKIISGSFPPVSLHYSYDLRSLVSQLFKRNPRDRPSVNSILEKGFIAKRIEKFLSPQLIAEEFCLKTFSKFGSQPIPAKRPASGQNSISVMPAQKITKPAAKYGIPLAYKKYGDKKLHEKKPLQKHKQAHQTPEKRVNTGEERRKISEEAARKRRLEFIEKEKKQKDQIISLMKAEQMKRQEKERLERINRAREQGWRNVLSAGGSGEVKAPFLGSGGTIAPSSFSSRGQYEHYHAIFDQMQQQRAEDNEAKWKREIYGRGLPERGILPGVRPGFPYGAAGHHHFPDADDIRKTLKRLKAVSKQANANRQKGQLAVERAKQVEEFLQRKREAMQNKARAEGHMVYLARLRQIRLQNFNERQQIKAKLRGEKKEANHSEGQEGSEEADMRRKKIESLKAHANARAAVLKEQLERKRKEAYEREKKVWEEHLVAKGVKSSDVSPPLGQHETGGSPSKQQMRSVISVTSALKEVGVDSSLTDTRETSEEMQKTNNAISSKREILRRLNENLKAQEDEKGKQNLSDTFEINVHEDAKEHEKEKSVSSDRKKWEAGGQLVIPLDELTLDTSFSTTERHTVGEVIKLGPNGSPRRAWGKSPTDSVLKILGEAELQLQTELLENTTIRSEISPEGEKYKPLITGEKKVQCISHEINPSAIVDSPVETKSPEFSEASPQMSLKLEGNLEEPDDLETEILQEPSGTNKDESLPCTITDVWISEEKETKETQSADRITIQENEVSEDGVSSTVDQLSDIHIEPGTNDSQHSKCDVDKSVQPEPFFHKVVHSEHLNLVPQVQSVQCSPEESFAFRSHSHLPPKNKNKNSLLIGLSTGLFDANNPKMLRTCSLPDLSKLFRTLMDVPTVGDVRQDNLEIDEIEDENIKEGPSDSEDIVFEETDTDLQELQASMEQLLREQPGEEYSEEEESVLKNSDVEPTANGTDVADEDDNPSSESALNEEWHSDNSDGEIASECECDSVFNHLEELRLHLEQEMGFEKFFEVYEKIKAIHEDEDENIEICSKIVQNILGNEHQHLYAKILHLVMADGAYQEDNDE
# [3] = target: T2, Serine/threonine-protein kinase Nek1 (Homo sapiens); settings: at 1 µM
# [4] = target: T3, Serine/threonine-protein kinase Nek2 (Homo sapiens) (UniProt P51955); settings: at 0.1 µM
# T3 sequence (whole entry): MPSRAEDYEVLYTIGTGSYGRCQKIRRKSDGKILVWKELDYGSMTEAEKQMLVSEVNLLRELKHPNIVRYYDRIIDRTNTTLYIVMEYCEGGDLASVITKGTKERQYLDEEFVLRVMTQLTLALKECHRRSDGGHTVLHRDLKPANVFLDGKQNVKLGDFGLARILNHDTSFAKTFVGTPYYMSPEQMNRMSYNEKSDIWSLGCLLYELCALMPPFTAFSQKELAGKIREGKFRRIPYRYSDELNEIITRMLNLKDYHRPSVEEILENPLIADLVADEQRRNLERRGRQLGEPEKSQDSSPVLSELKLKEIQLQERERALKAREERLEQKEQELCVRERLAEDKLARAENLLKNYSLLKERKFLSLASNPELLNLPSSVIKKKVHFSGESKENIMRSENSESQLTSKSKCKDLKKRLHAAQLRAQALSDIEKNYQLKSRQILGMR
# [5] = target: T3, Serine/threonine-protein kinase Nek2 (Homo sapiens); settings: at 1 µM
# [6] = target: Serine/threonine-protein kinase Nek6 (Homo sapiens) (UniProt Q9HC98); settings: at 0.1 µM
# [7] = target: Serine/threonine-protein kinase Nek6 (Homo sapiens) (UniProt Q9HC98); settings: at 1 µM
# [8] = target: Serine/threonine-protein kinase Nek7 (Homo sapiens) (UniProt Q8TDX7); settings: at 0.1 µM
# [9] = target: Serine/threonine-protein kinase Nek7 (Homo sapiens) (UniProt Q8TDX7); settings: at 1 µM
# [10] = target: T4, Serine/threonine-protein kinase Nek9 (Homo sapiens) (UniProt Q8TD19); settings: at 0.1 µM
# T4 sequence (whole entry): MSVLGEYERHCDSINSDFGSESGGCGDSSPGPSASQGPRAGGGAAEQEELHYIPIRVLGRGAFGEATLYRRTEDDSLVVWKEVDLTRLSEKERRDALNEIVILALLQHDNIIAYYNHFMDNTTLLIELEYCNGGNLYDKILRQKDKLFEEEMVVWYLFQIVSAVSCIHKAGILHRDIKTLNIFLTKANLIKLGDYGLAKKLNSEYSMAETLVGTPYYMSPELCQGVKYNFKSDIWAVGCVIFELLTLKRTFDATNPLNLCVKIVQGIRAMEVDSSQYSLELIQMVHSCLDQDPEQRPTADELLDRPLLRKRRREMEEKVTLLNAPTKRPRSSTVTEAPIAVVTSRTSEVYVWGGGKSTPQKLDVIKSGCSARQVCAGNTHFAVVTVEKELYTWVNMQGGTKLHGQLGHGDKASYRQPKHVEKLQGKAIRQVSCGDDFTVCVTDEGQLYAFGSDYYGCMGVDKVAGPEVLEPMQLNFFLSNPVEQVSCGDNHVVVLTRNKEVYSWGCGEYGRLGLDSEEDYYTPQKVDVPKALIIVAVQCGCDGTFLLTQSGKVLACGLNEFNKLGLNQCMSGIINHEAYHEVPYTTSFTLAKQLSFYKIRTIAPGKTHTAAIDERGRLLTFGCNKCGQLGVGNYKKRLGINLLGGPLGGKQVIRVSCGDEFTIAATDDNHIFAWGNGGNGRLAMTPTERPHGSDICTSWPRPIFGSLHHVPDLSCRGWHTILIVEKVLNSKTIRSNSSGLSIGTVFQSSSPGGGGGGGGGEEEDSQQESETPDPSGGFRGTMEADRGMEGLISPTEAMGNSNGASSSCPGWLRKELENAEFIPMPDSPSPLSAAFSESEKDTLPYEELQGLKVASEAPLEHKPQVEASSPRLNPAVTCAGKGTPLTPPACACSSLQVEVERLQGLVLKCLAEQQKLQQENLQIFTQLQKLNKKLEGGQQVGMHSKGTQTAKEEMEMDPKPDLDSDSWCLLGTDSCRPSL
# [11] = target: T4, Serine/threonine-protein kinase Nek9 (Homo sapiens); settings: at 1 µM
# [12] = target: Serine/threonine-protein kinase PLK1 (Homo sapiens) (UniProt P53350); settings: at 0.1 µM
# [13] = target: Serine/threonine-protein kinase PLK1 (Homo sapiens) (UniProt P53350); settings: at 1 µM
# [14] = target: T5, Dual specificity protein kinase TTK (Homo sapiens) (UniProt P33981); settings: at 0.1 µM
# T5 sequence (whole entry): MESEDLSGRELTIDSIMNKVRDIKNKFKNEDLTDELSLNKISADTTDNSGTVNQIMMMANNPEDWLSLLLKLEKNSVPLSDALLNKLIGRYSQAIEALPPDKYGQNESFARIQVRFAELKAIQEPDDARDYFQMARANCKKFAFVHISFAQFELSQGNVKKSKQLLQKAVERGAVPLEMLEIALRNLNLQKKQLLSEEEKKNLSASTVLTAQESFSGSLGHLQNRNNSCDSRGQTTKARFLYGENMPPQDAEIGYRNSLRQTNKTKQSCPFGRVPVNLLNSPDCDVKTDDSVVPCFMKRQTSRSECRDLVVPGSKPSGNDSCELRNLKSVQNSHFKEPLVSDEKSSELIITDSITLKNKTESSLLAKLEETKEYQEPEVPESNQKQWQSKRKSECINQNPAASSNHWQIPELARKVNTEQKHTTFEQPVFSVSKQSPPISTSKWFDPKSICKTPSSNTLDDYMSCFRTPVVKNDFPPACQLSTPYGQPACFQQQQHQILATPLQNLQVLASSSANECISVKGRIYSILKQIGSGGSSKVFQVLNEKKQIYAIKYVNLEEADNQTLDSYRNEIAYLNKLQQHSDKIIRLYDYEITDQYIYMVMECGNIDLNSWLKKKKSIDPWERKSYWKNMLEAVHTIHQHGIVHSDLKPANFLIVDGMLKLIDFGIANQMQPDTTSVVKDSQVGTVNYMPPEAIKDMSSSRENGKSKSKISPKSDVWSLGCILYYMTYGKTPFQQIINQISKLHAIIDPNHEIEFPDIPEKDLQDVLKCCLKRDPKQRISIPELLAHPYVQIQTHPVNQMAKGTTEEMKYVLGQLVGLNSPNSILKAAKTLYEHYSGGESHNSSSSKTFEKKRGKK
# [15] = test system: T6, Receptor-type tyrosine-protein kinase FLT3 (Homo sapiens), P36888 [D835Y]; settings: at 1 µM
# T6 sequence (whole entry): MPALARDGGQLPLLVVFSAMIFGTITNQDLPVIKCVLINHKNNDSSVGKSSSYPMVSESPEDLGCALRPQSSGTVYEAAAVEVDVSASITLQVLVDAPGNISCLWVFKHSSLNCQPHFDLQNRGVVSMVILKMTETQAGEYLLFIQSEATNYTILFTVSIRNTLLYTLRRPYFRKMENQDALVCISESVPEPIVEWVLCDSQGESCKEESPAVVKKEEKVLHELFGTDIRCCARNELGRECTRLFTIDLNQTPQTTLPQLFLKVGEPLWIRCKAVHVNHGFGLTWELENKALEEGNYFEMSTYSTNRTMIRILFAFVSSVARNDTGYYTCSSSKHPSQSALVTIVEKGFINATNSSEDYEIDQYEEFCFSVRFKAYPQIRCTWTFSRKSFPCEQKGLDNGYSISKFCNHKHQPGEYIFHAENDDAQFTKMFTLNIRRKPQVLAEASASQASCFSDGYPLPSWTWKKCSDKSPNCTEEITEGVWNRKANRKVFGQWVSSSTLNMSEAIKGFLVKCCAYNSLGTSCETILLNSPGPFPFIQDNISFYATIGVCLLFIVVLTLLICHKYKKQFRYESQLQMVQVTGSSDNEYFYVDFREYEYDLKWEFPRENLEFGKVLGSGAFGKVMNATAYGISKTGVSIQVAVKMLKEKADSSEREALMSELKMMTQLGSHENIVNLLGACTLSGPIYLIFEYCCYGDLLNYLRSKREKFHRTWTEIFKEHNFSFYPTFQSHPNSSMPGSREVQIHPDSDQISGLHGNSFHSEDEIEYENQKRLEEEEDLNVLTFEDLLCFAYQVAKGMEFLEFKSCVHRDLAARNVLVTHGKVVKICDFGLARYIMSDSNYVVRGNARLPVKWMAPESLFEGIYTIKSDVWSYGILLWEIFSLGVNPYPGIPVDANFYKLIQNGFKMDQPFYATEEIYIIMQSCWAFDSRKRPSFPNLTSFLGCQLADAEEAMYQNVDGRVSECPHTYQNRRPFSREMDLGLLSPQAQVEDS
# [16] = target: Vascular endothelial growth factor receptor 3 (Homo sapiens) (UniProt P35916); settings: at 0.1 µM
# [17] = target: Vascular endothelial growth factor receptor 3 (Homo sapiens) (UniProt P35916); settings: at 1 µM
# [18] = target: Macrophage colony-stimulating factor 1 receptor (Homo sapiens) (UniProt P07333); settings: at 0.1 µM
# [19] = target: Macrophage colony-stimulating factor 1 receptor (Homo sapiens) (UniProt P07333); settings: at 1 µM
# [20] = target: Tyrosine-protein kinase Fyn (Homo sapiens) (UniProt P06241); settings: at 0.1 µM
# Sequence of Tyrosine-protein kinase Fyn (Homo sapiens) (P06241 2-537 limits assumed): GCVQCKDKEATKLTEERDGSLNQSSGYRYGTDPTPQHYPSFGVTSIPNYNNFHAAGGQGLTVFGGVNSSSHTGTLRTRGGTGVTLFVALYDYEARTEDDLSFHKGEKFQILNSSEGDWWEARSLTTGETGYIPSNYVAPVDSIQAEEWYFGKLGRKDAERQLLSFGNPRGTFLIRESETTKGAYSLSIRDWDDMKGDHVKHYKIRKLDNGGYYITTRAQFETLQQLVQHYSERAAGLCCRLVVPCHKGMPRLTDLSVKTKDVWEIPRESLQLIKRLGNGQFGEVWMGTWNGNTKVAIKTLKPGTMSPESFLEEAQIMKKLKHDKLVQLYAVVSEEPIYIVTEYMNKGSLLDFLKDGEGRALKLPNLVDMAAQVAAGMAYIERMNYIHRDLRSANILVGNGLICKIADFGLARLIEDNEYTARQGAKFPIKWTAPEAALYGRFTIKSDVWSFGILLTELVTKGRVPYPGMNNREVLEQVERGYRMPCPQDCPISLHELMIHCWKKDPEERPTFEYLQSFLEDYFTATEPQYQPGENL
# Sequence of Serine/threonine-protein kinase PLK1 (Homo sapiens) (P53350 whole entry): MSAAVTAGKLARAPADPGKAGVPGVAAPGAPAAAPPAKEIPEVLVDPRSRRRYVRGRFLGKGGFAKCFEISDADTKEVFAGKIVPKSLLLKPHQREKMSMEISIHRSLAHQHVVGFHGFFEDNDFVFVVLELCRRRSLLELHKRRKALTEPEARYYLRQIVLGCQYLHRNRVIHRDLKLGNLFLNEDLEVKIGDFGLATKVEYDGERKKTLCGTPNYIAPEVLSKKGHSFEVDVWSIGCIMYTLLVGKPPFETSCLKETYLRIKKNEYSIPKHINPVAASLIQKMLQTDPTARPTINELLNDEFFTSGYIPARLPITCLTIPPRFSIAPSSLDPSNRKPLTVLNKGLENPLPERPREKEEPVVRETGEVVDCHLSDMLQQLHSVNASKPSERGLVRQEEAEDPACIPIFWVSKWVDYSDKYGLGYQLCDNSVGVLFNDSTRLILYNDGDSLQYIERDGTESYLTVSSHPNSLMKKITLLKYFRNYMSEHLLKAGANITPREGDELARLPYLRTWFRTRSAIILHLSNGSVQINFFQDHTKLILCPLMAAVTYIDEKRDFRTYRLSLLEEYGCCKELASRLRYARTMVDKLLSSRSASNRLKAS
# Sequence of Serine/threonine-protein kinase Nek6 (Homo sapiens) (Q9HC98 whole entry): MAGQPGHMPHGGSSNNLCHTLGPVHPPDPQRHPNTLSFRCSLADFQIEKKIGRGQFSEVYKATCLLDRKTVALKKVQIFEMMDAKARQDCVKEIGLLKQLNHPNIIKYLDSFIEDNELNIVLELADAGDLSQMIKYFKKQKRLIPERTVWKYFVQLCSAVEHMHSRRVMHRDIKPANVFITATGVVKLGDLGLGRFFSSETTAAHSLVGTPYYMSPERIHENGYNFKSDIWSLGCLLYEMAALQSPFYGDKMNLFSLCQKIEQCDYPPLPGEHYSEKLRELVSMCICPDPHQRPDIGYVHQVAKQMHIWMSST
# Sequence of Vascular endothelial growth factor receptor 3 (Homo sapiens) (P35916 whole entry): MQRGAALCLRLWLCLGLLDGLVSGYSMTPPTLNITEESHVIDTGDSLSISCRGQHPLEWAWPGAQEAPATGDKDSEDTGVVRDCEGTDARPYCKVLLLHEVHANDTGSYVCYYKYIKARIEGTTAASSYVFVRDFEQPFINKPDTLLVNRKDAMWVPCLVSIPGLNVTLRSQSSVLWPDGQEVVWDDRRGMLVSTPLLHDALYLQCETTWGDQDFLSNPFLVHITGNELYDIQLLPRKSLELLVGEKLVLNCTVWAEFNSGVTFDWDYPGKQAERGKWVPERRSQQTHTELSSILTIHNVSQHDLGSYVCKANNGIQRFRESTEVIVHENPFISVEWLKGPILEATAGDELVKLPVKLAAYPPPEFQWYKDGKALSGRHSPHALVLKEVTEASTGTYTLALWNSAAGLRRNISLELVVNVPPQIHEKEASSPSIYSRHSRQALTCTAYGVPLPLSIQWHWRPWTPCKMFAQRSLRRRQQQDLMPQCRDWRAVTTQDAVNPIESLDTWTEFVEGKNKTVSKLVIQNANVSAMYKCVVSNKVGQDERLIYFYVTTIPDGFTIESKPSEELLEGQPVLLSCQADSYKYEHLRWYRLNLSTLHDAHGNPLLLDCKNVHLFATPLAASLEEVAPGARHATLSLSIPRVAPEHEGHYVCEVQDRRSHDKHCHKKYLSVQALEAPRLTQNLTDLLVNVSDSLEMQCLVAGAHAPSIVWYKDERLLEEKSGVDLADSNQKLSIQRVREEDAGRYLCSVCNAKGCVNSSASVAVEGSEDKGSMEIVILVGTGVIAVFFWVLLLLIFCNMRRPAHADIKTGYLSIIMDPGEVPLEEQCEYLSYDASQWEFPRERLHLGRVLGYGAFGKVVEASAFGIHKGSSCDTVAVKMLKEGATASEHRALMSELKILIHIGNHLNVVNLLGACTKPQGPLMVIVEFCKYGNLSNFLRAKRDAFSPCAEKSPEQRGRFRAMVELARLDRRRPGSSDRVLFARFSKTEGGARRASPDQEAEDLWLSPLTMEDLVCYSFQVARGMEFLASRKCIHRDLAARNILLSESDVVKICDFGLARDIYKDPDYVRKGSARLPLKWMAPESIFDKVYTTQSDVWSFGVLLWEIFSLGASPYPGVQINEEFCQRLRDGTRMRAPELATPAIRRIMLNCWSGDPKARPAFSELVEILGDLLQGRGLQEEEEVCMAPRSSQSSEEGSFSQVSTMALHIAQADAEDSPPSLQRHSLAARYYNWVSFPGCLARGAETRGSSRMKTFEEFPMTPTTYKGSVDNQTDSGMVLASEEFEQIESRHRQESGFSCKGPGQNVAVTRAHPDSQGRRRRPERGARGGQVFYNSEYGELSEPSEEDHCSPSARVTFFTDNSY
# Sequence of Serine/threonine-protein kinase Nek7 (Homo sapiens) (Q8TDX7 whole entry, looked up): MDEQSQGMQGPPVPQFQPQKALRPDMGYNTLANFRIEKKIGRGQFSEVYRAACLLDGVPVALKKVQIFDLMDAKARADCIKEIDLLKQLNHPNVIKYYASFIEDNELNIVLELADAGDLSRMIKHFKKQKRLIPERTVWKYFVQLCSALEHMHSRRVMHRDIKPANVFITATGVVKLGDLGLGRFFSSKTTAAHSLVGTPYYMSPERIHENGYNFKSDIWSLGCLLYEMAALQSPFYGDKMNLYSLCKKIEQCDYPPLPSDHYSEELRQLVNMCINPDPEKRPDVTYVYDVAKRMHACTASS
# Sequence of Macrophage colony-stimulating factor 1 receptor (Homo sapiens) (P07333 whole entry): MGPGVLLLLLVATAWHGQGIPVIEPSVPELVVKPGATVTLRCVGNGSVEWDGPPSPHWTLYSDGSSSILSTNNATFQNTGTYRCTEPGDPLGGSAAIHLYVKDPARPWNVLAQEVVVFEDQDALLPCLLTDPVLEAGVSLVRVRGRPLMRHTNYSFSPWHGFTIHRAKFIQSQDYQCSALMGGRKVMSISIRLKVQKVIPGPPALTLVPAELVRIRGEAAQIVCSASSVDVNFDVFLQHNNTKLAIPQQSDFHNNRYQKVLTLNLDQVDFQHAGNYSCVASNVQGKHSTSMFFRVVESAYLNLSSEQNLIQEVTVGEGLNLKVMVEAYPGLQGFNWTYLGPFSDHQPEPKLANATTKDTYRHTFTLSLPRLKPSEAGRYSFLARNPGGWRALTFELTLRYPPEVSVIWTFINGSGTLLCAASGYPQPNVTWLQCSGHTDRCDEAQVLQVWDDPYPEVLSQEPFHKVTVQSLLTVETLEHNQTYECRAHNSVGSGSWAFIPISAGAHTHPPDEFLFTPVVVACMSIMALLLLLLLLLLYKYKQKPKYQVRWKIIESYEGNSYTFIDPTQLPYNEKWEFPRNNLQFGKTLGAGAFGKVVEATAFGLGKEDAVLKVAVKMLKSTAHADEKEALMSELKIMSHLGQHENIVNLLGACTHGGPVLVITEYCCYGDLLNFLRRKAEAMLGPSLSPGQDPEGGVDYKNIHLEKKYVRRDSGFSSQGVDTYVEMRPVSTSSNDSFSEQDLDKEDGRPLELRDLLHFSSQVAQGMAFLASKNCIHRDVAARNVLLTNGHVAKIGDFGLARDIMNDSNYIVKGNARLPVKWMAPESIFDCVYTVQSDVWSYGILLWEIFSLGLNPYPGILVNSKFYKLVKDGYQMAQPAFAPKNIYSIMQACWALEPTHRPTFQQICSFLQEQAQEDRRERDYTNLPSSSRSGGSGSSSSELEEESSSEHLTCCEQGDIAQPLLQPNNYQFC
smiles,measurement,setting,value
N#Cc1c(NC(=O)c2ccccc2F)sc2c1CCCC2,inhibition,[1],-0.39%
same,inhibition,[2],1.15%
same,inhibition,[3],2.83%
same,inhibition,[4],1.03%
same,inhibition,[5],3.25%
same,inhibition,[6],-4.29%
same,inhibition,[7],-1.45%
same,inhibition,[8],-2.18%
same,inhibition,[9],0.08%
same,inhibition,[10],-2.9%
same,inhibition,[11],1.33%
same,inhibition,[12],-2.61%
same,inhibition,[13],0.29%
same,inhibition,[14],1.48%
same,inhibition,[15],-1.19%
same,inhibition,[16],-2.53%
same,inhibition,[17],0.3%
same,inhibition,[18],-4.22%
same,inhibition,[19],-1.66%
same,inhibition,[20],1.38%
